Experimental data from the OligoGym collection.
Note: reference of the scale not given here.

The sequences below were run against FXN (assay: pooled miR-30 sensor sort-seq; sequence = guide strand). Details: shRNA.
TAGTCTTTCATAGGTGGTCTCA showed a sensor-assay potency score (higher = more potent) of -0.873. TGGTCTCATCTAGAGAGCCTGG was tested, and the sensor-assay potency score (higher = more potent) was -1.32. For TTTAGTGAGCTCTGCGGCCAGC, the sensor-assay potency score (higher = more potent) was -1.33. ATTCATCAAATAGACACTCTGC was tested, and the sensor-assay potency score (higher = more potent) was 0.393. Sequence TTTCATAGGTGGTCTCATCTAG has a sensor-assay potency score (higher = more potent) of -0.00192. TTGACAGTTAAGACACCACTCC gave a sensor-assay potency score (higher = more potent) of -0.462. Work on TTTTGACATTCCAAATCTGGTT yielded a sensor-assay potency score (higher = more potent) of -0.929. Work on TTGCTTGTTTGGCGTCTGCTTG yielded a sensor-assay potency score (higher = more potent) of -0.812. TAAGGCTTTAGTGAGCTCTGCG was tested, and the sensor-assay potency score (higher = more potent) was 0.283.

The sequences below were run against FXR1 in the same assay as above. Details: shRNA.
TAAGCATCAACTTCGTACGAAT was tested, and the sensor-assay potency score (higher = more potent) was -0.962. In the case of TATACCTCTACTTCATCTCCTT, the sensor-assay potency score (higher = more potent) is reported as 0.473. Sequence TATTAATCTTTTCTTCTCCTGG has a sensor-assay potency score (higher = more potent) of -0.0994. Sequence TTCATTTCTGGACATAAGCATC has a sensor-assay potency score (higher = more potent) of -1.34. TTGAGCACAGAACTGATGGAGG was tested, and the sensor-assay potency score (higher = more potent) was -0.647. TTGCTCTTGAATATACCTCTAC showed a sensor-assay potency score (higher = more potent) of -0.669. For TTCAATCACATCTTTTGCCATT, the sensor-assay potency score (higher = more potent) was -1.45. With TATTTTATAACACAGTAGGTGT the sensor-assay potency score (higher = more potent) was -0.648. Sequence TTATTTTCAAAAACAACTGTAA has a sensor-assay potency score (higher = more potent) of -0.406. Work on TTTCTTGAATAACTTTGCCATT yielded a sensor-assay potency score (higher = more potent) of -1.55. Work on TGTCTCGATCATCTTCTCCTGC yielded a sensor-assay potency score (higher = more potent) of 0.196.

The sequences below were run against FYTTD1 in the same assay as above. Details: shRNA.
In the case of TAGGTCTCTTGAGAACTGCTAC, the sensor-assay potency score (higher = more potent) is reported as -0.309. Work on TGCTACTACATCGTCTAGCAGT yielded a sensor-assay potency score (higher = more potent) of -0.935. Work on TATTCTTGTCACTTAGAGGTGG yielded a sensor-assay potency score (higher = more potent) of 0.0654. With TTCTGTATTCAACTGGGCCTGC the sensor-assay potency score (higher = more potent) was -0.211. TTCTCTTTGCTACTACATCGTC was tested, and the sensor-assay potency score (higher = more potent) was -0.513. Sequence TAGCTGGCTAGGTCTCTTGAGA has a sensor-assay potency score (higher = more potent) of -1.72. With TTTAATTTATTTCCACTCCTGG the sensor-assay potency score (higher = more potent) was -0.341. With TACTACATCGTCTAGCAGTTGT the sensor-assay potency score (higher = more potent) was 0.276. With TTATTTTTTCTGCTTAGCTGGC the sensor-assay potency score (higher = more potent) was -0.29. TTGTATGTGAGAGTGGCTCTTT was tested, and the sensor-assay potency score (higher = more potent) was -0.0403. Work on TAGTCTTGGAAAATTCTGCTTC yielded a sensor-assay potency score (higher = more potent) of 0.266. With TTAAAAATGAAGGTACAGCAGT the sensor-assay potency score (higher = more potent) was -0.441.

These sequences were tested against FZD1 in the same assay as above. Details: shRNA.
Sequence ATGAAGACCGTGAAGTCCGGGC has a sensor-assay potency score (higher = more potent) of -0.0414. Work on TGTCATTACACACCACTCGGTC yielded a sensor-assay potency score (higher = more potent) of -0.427. With TTCACTAGAGGGTAGAACTGGT the sensor-assay potency score (higher = more potent) was 0.461. Sequence TACTTAATCATGAAGACCGTGA has a sensor-assay potency score (higher = more potent) of -0.126. TTGCTGTTGGTGAGCCTCGTGT gave a sensor-assay potency score (higher = more potent) of -1.11. In the case of TTTCACTAGAGGGTAGAACTGG, the sensor-assay potency score (higher = more potent) is reported as -0.532. TTGTCATTACACACCACTCGGT gave a sensor-assay potency score (higher = more potent) of -0.649. With TTGCTGGTCCAGAACTCTGGAA the sensor-assay potency score (higher = more potent) was -1.24.
